# Experimental data as given in paper PMC5540273 (PLoS ONE, 2017).
# Experiments:
# Details in all cases: concentration: 1 μM, replicates: in singlicate; n = 1
# EPHB3 = system: EPHB3
# EPHB4 = system: EPHB4
# EPHB6 = system: EPHB6
# ERBB2 = system: ERBB2
# ERBB3 = system: ERBB3
# ERBB4 = system: ERBB4
# ERK1 = system: T1, ERK1
# T1 construct: gene MAPK3
# ERK2 = system: T2, ERK2
# T2 construct: gene MAPK1
# ERK3 = system: T3, ERK3
# T3 construct: gene MAPK6
# ERK4 = system: T4, ERK4
# T4 construct: gene MAPK4
# 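Also: KINOMEscan kinase panel screen.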
SMILES,%Inh (EPHB3) [%],%Inh (EPHB4) [%],%Inh (EPHB6) [%],%Inh (ERBB2) [%],%Inh (ERBB3) [%],%Inh (ERBB4) [%],%Inh (ERK1) [%],%Inh (ERK2) [%],%Inh (ERK3) [%],%Inh (ERK4) [%]
Cc1nc(N(C)[C@H]2CN(C(=O)CC#N)CC[C@H]2C)c2cc[nH]c2n1,6,9,19,7,0,0,8,13,5,19
Cc1nn2c(=O)cc(N3CCOCC3)nc2n1Cc1cccc(Cl)c1Cl [GSK2342769],16,16,0,0,0,0,0,0,0,5
COc1cc2ncn(-c3cc(OCCCc4ccccc4)c(C(N)=O)s3)c2cc1OC [GSK205189],0,6,39,12,0,0,5,3,0,0
Nc1nc(-c2ccccc2F)c(-c2ccnc3ccccc23)s1 [GW560459],0,1,0,71,0,36,10,0,0,0
Fc1cccc(CSc2nnc(-c3ccc4c(c3)CCO4)o2)c1,0,0,14,59,8,0,5,30,21,0
COc1cccc(C2=C(N(C)c3ccccc3)C(=O)NC2=O)c1 [SB-334865],3,0,11,41,0,0,7,0,0,46
COc1cc2ncn(-c3cc(OCc4ccncc4)c(C(N)=O)s3)c2cc1OC [GSK336313],0,10,22,0,0,22,0,0,28,46
OCCCNc1nccc(-c2c(-c3cccc(C(F)(F)F)c3)nn3cc(C(F)(F)F)ccc23)n1 [GW630813],0,10,0,19,12,40,0,0,0,0
COc1ccc(CNC(=O)NC2CCN(c3ccnc(Nc4ccc(F)cc4)n3)C2)cc1 (stereo not drawn) [GSK1379706],6,16,30,41,47,2,6,14,14,0
CCn1c(-c2nonc2N)nc2ccccc21 [SB-693162/GW549034],0,0,45,0,4,0,0,10,0,0
COc1cc2nccc(Nc3ccc(OCc4ccc(NC(C)=O)cc4)cc3)c2cc1OC.Cl [GW440135],32,19,19,31,40,9,0,0,5,0
Cc1ccccc1COc1cc(-n2cnc3cc(Cl)ccc32)sc1C(N)=O [GW813349],0,10,17,14,54,0,1,0,0,0
CCS(=O)c1ccc(-c2coc3ccc(-c4nnc(C)o4)cc23)cc1 (stereo not drawn),0,9,3,8,3,9,0,13,0,0
O=C(Nc1n[nH]c2nc(-c3ccccc3)c(Br)cc12)C1CC1 [SB-708998],5,13,23,11,3,0,5,0,2,0
COC(=O)c1c(-c2ccccc2)c2cc(Br)ccc2c(=O)n1Cc1ccc(S(C)(=O)=O)cc1,30,18,34,55,6,13,1,38,4,3
COc1cc(OC)cc(-c2cc3cnc(N)nc3nc2NC(=O)NC(C)(C)C)c1,0,0,24,4,0,4,0,0,0,4
CCCC(=O)Nc1n[nH]c2ncc(-c3cccc4ccccc34)cc12 [SB-642057],0,0,41,11,0,26,8,0,0,22
Nc1nccc2scc(-c3ccc4c(c3)CCN4C(=O)Cc3ccccc3)c12 [GSK2576924],4,22,88,31,0,8,0,0,0,33
Cc1ccc(Oc2ccc(Nc3ncnc4cc[nH]c34)cc2C)cn1,26,28,53,100,24,29,0,26,0,7
O=C(NCCNc1ccnc(Nc2ccc(F)cc2)n1)Nc1ccc2c(c1)OCO2 [GSK1379882],0,0,38,9,10,7,0,0,9,22
CCC(=O)c1c(-c2ccccc2)c2cc(Cl)ccc2c(=O)n1Cc1ccc(C(=O)O)cc1,5,0,0,16,0,0,0,5,0,0
COC(=O)c1c(-c2ccccc2)c2cc(C)ccc2c(=O)n1Cc1ccccc1,45,1,0,5,0,0,0,9,0,0
FC(F)(F)c1ccc(-c2ncn(CCCN3CCOCC3)c2-c2ccncc2)cc1 [SB-217780],0,9,18,16,0,47,0,0,7,0

SMILES,%Inh (EPHB3) [%],%Inh (EPHB4) [%],%Inh (EPHB6) [%],%Inh (ERBB2) [%],%Inh (ERBB3) [%],%Inh (ERBB4) [%],%Inh (ERK1) [%],%Inh (ERK2) [%],%Inh (ERK3) [%],%Inh (ERK4) [%]
CCn1c(-c2ccoc2)nc2cnccc21 [SB-733887],17,0,26,8,14,0,0,0,12,11
Nc1ncnc2c1ncn2-c1cccc2ccccc12 [SKF-97184],0,0,0,10,26,41,0,0,0,0
CN1C(=O)C(Nc2cc(Cl)c(O)c(Cl)c2)=C(c2ccc(Cl)cc2)C1=O [SB-404321],0,0,0,24,0,0,0,9,0,0
C[C@@H]1CC[C@H](C(=O)NC2CCCCC2)CN1c1cc(-c2ccc3c(N)n[nH]c3c2)nc(N)n1 [GSK2291363],20,21,96.7,21,0,35,14,25,21,28
CN1C(=O)C(Nc2ccccc2)=C(c2ccccc2)C1=O [SB-300079],0,0,0,20,28,18,0,10,9,31
CCc1ccc(-c2ccc3c(c2)-c2nn(C)cc2S(=O)(=O)N3C)cc1,0,0,12,2,24,0,3,0,0,0
O=C(Nc1n[nH]c2nc(-c3ccccc3)c(Cl)cc12)C1CC1 [SB-734909],7,15,48,6,32,0,0,0,0,0
O=C(Nc1n[nH]c2cc(-c3ccccc3F)ccc12)C1CC1 [SB-733371],0,5,0,0,0,18,0,0,0,0
Cc1cc(Nc2nc(-c3cccc(C)n3)nc3ccccc23)ccn1 [GW872411],0,0,0,0,0,0,0,0,0,0
Nc1ncnc2c1ncn2-c1ccc(Cl)cc1 [AH2635],3,7,10,53,1,50,0,0,18,0
COc1ccc(-c2coc3ccc(-c4nnc(SCc5cccc(C#N)c5)o4)cc23)cc1,6,0,0,14,0,0,0,26,0,0
CN(C)c1cc(-c2ccc3c(N)n[nH]c3c2)nc(N)n1 [GSK2219329],9,13,3,25,0,30,15,0,11,0
Cc1cccc(-c2nc(Nc3ccc4c(cnn4C)c3)c3ccccc3n2)n1 [GW876731],0,0,13,0,0,8,0,0,0,0
Cc1nnc(-c2ccc3ncn(-c4ccc(S(C)=O)cc4)c3c2)o1 (stereo not drawn),35,6,3,29,0,11,0,26,0,15
O=C(Nc1ccc2c(c1)OCO2)NC1CCN(c2ccnc(NCc3ccc(F)cc3)n2)CC1 [GSK1379859],15,0,4,35,0,43,0,0,9,3
COc1cccc(C2=C(Nc3cccc(C(=O)O)c3)C(=O)NC2=O)c1 [SB-390770],8,7,21,6,16,0,0,0,2,0
Cl.c1ccc(Cn2cnc3cc(Nc4ncnc5ccccc45)ccc32)cc1 [GW272142],12,13,80,38,0,33,0,0,19,0
COc1ccc(-c2cc3c(C)nc(N)nc3n([C@H]3CC[C@H](O)CC3)c2=O)cn1,0,0,4,0,0,0,0,0,0,5
CC(C)(C)c1ccc(C(=O)Nc2cn3cc(-c4ccccc4)ccc3n2)cc1,3,0,0,50,0,4,0,0,0,6
Nc1n[nH]c2nnc(-c3ccccc3)c(-c3ccccc3)c12 [GW554060],43,8,17,27,16,32,0,0,3,0
COc1cc(Nc2ccnc3ccc(C(F)(F)F)cc23)cc(OC)c1OC [GW577382],14,20,49,16,30,23,0,5,0,1
CCC(=O)c1c(-c2ccccc2)c2cc(Cl)ccc2c(=O)n1Cc1cc(S(C)(=O)=O)n(CC(F)F)n1,1,0,0,0,0,0,7,11,0,0
COC(=O)c1c(-c2ccccc2)c2cc(Br)ccc2c(=O)n1Cc1ccc(NC(=O)CCC(=O)O)cc1,19,13,14,57,0,0,0,29,3,3

SMILES,%Inh (EPHB3) [%],%Inh (EPHB4) [%],%Inh (EPHB6) [%],%Inh (ERBB2) [%],%Inh (ERBB3) [%],%Inh (ERBB4) [%],%Inh (ERK1) [%],%Inh (ERK2) [%],%Inh (ERK3) [%],%Inh (ERK4) [%]
CCc1nc(-c2cccc(C)c2)c(-c2ccncc2)s1,7,14,0,48,0,5,0,12,0,12
Cc1nnc(-c2ccc(C)c(-c3ccc(C(=O)O)cc3)c2)o1 [GW608005],6,5,0,36,0,76,0,0,0,0
Cc1c(Cn2c(C)nn3c(=O)cc(N4CCO[C@H](C)C4)nc23)cccc1C(F)(F)F [GSK2373690],10,0,0,7,0,32,17,14,10,2
COc1cc2nccc(Nc3cccc(Oc4ccccc4)c3)c2cc1OC.Cl [GW284543],0,0,79,24,66,31,18,0,0,10
COc1cc(Nc2nccc(N3CCC(NC(=O)C(C)c4ccc(Cl)cc4)C3)n2)cc(OC)c1OC (stereo not drawn) [GSK1379757],23,11,94.7,61,0,26,0,0,5,12
CCC(=O)c1c(-c2ccccc2)c2cc(Cl)ccc2c(=O)n1Cc1cc(S(C)(=O)=O)n(CCC(C)(C)O)n1,9,0,21,0,7,20,12,32,14,14
COc1cccc(-n2cnc3c(N)ncnc32)c1 [SKF-97416],0,0,28,31,46,1,0,0,5,0
CCS(=O)(=O)c1ccc(OC)c(Nc2ncc(-c3ccc(F)cc3)o2)c1.Cl [GW591947],0,0,0,13,0,0,8,7,13,21
Cl.NS(=O)(=O)c1cccc(Nc2cc(-c3ccc(F)cc3)n[nH]2)c1 [GW824645],0,0,0,4,17,0,0,0,0,0
CCC(=O)c1c(-c2ccccc2)c2cc(Cl)ccc2c(=O)n1Cc1cc(S(C)(=O)=O)n(CC(N)=O)n1,0,0,15,39,0,0,0,0,0,0
COc1ccc(Nc2nccc(N3CCC(NS(=O)(=O)c4ccc(NC(C)=O)cc4)C3)n2)cc1 (stereo not drawn) [GSK1379729],35,25,28,20,18,0,20,10,6,0
Nc1ncnc2c1ncn2-c1cccc(F)c1 [SKF-97560],0,0,25,1,20,0,9,0,13,2
COc1cc2ncn(-c3cc(OCc4ccc(S(C)(=O)=O)cc4)c(C(N)=O)s3)c2cc1OC [GW869979],0,0,38,0,11,0,10,2,6,0
COc1ccc(-c2cc3c(C)nc(N)nc3n([C@H]3CC[C@H](OCCO)CC3)c2=O)cn1,16,5,4,13,0,0,0,14,0,16
O=C1NC(=O)C(c2ccccc2)=C1Nc1cccc(O)c1 [SB-390534],0,0,0,0,0,3,0,0,0,0
COc1cc(Nc2nccc(N3CCC(NC(=O)C4COc5ccccc5O4)C3)n2)cc(OC)c1OC (stereo not drawn) [GSK1379761],0,7,93.9,50,37,30,0,0,5,15
CCC(=O)c1c(-c2ccccc2)c2cc(Cl)ccc2c(=O)n1Cc1cc(C(=O)NC2CC2)n(C)n1,20,23,25,9,4,0,0,10,0,5
Cc1cccc(-c2cc(-c3c[nH]nc3-c3ccccn3)ccn2)c1 [GW679395],25,22,74,19,0,36,0,0,0,19
Nc1nc(N)c2nc(-c3ccccc3)[nH]c2n1 [SKF-12778],0,13,39,22,4,0,7,5,6,0
COc1ccc(-n2cnc3c(N)ncnc32)cc1 [SKF-97236],0,0,1,7,0,1,14,9,0,0
O=C(NCc1cccs1)c1cc(C(=O)c2c(Cl)cccc2Cl)c[nH]1 [GW823670],0,0,0,0,0,20,0,5,0,0
COc1cc2ncn(-c3cc(OCc4ccncc4Br)c(C(N)=O)s3)c2cc1OC [GW854278],0,18,3,11,37,0,0,0,0,4
O=c1cc(N2CCOCC2)nc2n(Cc3ccc(F)c(Cl)c3)ccn12 [GSK2297099],8,15,5,0,0,24,0,0,0,25
